Measured values: ChEMBL document CHEMBL3433997, “St. Jude Leishmania screening dataset” (2016)

Legend:
Type in all cases: functional
[1] = target: Solute carrier family 2, facilitated glucose transporter member 1 (Homo sapiens) (UniProt P11166); test: ST_JUDE_LEISH: Cytotoxicity at 2uM final concentration against transgenic Leishmania Mexicana promastigotes LmGLUT1 that are glucose transport deficient and complemented with the human glucose transporter GLUT1. Activity is measured by DNA content using SYBR green in vitro
Sequence of Solute carrier family 2, facilitated glucose transporter member 1 (Homo sapiens) (P11166 whole entry): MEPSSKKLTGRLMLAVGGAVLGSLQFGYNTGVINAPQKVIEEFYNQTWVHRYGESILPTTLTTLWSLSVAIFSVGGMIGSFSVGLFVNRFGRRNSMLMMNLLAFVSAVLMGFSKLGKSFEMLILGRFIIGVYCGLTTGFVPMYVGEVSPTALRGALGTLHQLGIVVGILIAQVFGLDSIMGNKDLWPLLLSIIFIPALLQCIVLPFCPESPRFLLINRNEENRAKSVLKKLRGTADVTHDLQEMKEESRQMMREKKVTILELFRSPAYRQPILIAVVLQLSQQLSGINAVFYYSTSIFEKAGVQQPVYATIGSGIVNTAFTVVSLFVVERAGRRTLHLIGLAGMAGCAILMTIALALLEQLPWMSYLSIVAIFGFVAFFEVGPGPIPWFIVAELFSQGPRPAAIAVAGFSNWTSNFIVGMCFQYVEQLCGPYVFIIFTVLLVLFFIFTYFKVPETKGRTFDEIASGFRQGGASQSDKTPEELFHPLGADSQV

[2] = target: Hexose transporter 1 (Plasmodium falciparum) (UniProt O97467); test: ST_JUDE_LEISH: Cytotoxicity at 2uM final concentration against transgenic Leishmania Mexicana promastigotes LmPfHT that are glucose transport deficient and complemented with the Plasmodium falciparum hexose transporter. Activity is measured by DNA content using SYBR green in vitro
[3] = target: Glucose transporter (Leishmania mexicana) (UniProt O61059); test: ST_JUDE_LEISH: Cytotoxicity at 2uM final concentration against transgenic Leishmania Mexicana promastigotes LmGT2 that are glucose transport deficient and complemented with the L. Mexicana glucose transporter 2. Activity is measured by DNA content using SYBR green in vitro

Row | Compound | inhibition [1] | inhibition [2] | inhibition [3]
1 | O=C(Cc1ccccn1)Nc1cccc(-c2cccc(-c3nc4cc(C(F)(F)F)ccc4[nH]3)c2)c1 | 0.14% | 1.02% | -0.1%
2 | CON=C1CCC(Cn2ccnc2)(c2ccc(Cl)cc2Cl)CC1 (centres undefined) | 7.4% | 2.3% | 4.22%
3 | CN(C)CCNC(=O)[C@H](CC1CCCCC1)NC(=O)c1ccc(O)c(-c2ccc(Cl)c(Cl)c2)c1 | 4% | 2.85% | 1.78%
4 | Nc1nc(N)c2c(ccc3c2ccn3C2CCCCC2)n1 | 24.3% | 36.6% | 25.7%
5 | CN1CCC(NCc2cccc(-c3cnc(NCc4ccccc4)nc3)c2)CC1 | 0.74% | 2.79% | 1%
6 | O=C(c1ccc([N+](=O)[O-])o1)N1CCN(c2nc3c(Cl)cccc3s2)CC1 | 39.8% | 37.4% | 4.58%
7 | COc1cccc(-c2ccc(C(=O)NC3CCN(Cc4ccc(C(C)(C)C)cc4)CC3)s2)c1 | 0.02% | 0.82% | -1.18%
8 | CNC(=O)c1cc(S(=O)(=O)N2CCN(c3ccccn3)CC2)cs1 | 0.24% | 0.78% | -2.48%
9 | COc1ccc2nc(-c3cc(-c4ccc(NC(=O)CN5CCOCC5)cc4)cnc3N)[nH]c2c1 | 17.5% | 44.4% | 11.7%
10 | CCCCCOc1ccc(/N=C2\C=C(O)C(=O)c3ccccc32)cc1 | 1.82% | 2.9% | 2.17%
11 | CCCNCc1ccc(-c2ccc(CN(Cc3ccc4c(c3)OCO4)C(=O)Cc3cccnc3)cc2)nc1 | 23.9% | 15.2% | 10.2%
12 | CCc1nc2c(cnn2CC)c(NC2CCOCC2)c1CNC(=O)N1CCOCC1 | 3.81% | -1.12% | -0.36%
13 | CN(N=Cc1ccccc1)C(=N)NCCCC#Cc1cccc(CN2CCCC2)c1 | 11.4% | 6.82% | 1.72%
14 | COc1ccc(C2CCN(CCN3CCC(NC(=O)c4cccc(-c5ccncc5)c4)CC3)CC2)c(OC)c1 | 1.32% | 0.37% | 0.47%
15 | Cc1c(Cc2ccc(F)cc2)c(Cl)nc2nc(N)nc(N)c12 | 0.75% | 0.4% | -0.27%
16 | CC(Oc1cc(-n2cnc3ccc(NC(=O)CCN4CCCCC4)cc32)sc1C(N)=O)c1ccccc1Cl (centres undefined) | 16.8% | 9.84% | 6.83%
17 | COc1ccc2ncc(F)c([C@@H](O)CN3CCC(NCc4cc(C#N)c5c(c4)CCO5)CC3)c2n1 | 3.43% | 3.05% | 0.58%
18 | CN1CCC(NCc2ccc(-c3ccc(S(=O)(=O)NCc4ccccc4)cc3)cc2)CC1 | 0.4% | -1.45% | -3.56%
19 | CC[C@H](C)CNC(=O)c1cccc(-c2ccc(CN3CCC(N4CCCC4)CC3)cc2)n1 | 2.3% | 0.54% | 1.28%

Row | Compound | inhibition [1] | inhibition [2] | inhibition [3]
20 | c1cc(OCCN2CCCC2)ccc1CNC1CCN(CC2CCCCC2)CC1 | -3.76% | -0.11% | -4.21%
21 | Oc1ccc(CCNCCCCCCNCCc2ccc(-c3ccccc3)cc2)cc1O | 1.33% | 1.69% | 1.57%
22 | CO/C(=C\C=C\c1cc2cc(Cl)c(Cl)cc2[nH]1)C(=O)NCCCN1CCN(c2cccc(OCC(=O)Nc3ccccc3)c2)CC1 | 8.53% | 8.92% | 5.76%
23 | Nc1nc(-c2ccccn2)nc(-n2nc(-c3cccc(C(F)(F)F)c3)cc2N)n1 | 3.56% | 2.31% | 1.29%
24 | CC(C)CCNC(=O)C1Cc2c([nH]c3ccc(Br)cc23)C2(CCN(CCc3ccccc3)CC2)N1 (centres undefined) | 1.72% | 0.42% | 0.26%
25 | Cc1cccc2nc(-c3cccc(-c4cccc(NC(=O)CCc5c[nH]cn5)c4)c3)[nH]c12 | 0.79% | 0.27% | 1.56%
26 | Cc1cc(N(C)C)nc(Nc2ccc(NC(=O)c3cccc(F)c3)cc2)n1 | 3.36% | 10.1% | 3.75%
27 | Cc1cc(-c2ccc(NC(=O)c3coc4ccc(N5CC(C)N(C)C(C)C5)cc34)cc2C)cc(C)n1 (centres undefined) | 2.55% | 3.78% | 1.55%
28 | O=[N+]([O-])c1cccc(CNC2CCN(Cc3ccc(C(F)(F)F)cc3)CC2)c1 | 2.18% | 2.08% | 3.71%
29 | CC(C)c1ccc(CN2CCCCC(NC(=O)c3cc(-c4ccccc4Cl)cs3)C2)cc1 (centres undefined) | -0.41% | -1.98% | -4.09%
30 | CCCCCn1c(Sc2ccc(C#N)c([N+](=O)[O-])c2)nnc1-c1cc(OC)cc(OC)c1 | 13% | 10.4% | 9.25%
31 | NCCCN(Cc1ccc(Cl)c(Cl)c1)C(=O)Nc1ccc(Cl)c(Cl)c1 | 14.3% | 9.33% | 10.1%
32 | COc1cc2nc(NCCc3ccccc3)nc(N(C)Cc3ccccc3)c2cc1OC | 5.11% | 5.4% | 2.95%
33 | CCCNCc1ccc(-c2ccc(CN(Cc3cccs3)C(=O)C3CCN(C)CC3)cc2)nc1 | 2.14% | 0.83% | -0.89%
34 | N#Cc1ccc(N[C@@H](CC2CCCCC2)C(=O)Nc2ccc(-c3ccccc3)cc2)c2ccccc12 | 2.38% | 3.08% | 3.75%
35 | C[C@@H](COc1ccccc1)NCC(O)c1ccc([N+](=O)[O-])c(OCc2ccccc2)c1 (some centres undefined) | 0.54% | 0.96% | 0.1%
36 | CN1CCN(c2cc(-c3cccnc3)nc(-c3ccncc3)n2)CC1 | 5.56% | 5.65% | 3.57%
37 | COc1ccc(N2CCN(CCCNC(=O)c3ccc(NC(=O)c4cc(Cl)cc(Cl)c4)cc3)CC2)c(OC)c1 | 4.49% | 0.82% | 3.87%
38 | NCc1ccc(CNCc2cccc(-c3ccc(-c4nc5cc(C(F)(F)F)ccc5[nH]4)cc3)c2)cc1 | 2.92% | 1.34% | 0.8%
